This is an account of results in PubChem BioAssay AID651871 (Sanford-Burnham Center for Chemical Genomics, 2012).

Each structure is given as a SMILES string. Where “and” joins values, the source holds several entries; their conditions need not be identical. Identical values can stand only once.

This test relates to H9c2. In words: cardiomyocyte survival under oxidative or metabolic stress – cell-based, panel, H9c2 and HL-1, ATP luminescence, set 2, SAR follow-up (AID 651871).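 Note: cells exposed to stressor for 2 h before ATP readout; reference of the scale not given here.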 As to conditions: H9c2/HL-1 cardiomyocytes, 2-deoxyglucose stress, with 2-deoxyglucose; run 1, at 79 µM (top of the series).
For `CCOC(=O)c1cccc(NC(=O)CNC(=O)c2cc(-c3cc(OC)c(OC)c(OC)c3)nc3ccccc23)c1`, the activity (protection/inhibition) is 92.1%.

Turning to `COc1ccc2c(c1OC)C(=O)N1c3ccccc3C(=O)N(Cc3cccc(Cl)c3Cl)C21` (stereo not drawn), the activity (protection/inhibition) was 80.3% and 69.7% and -3.54%. Take `COc1ccc2nc(-c3cc(OC)c(OC)c(OC)c3)cc(C(=O)NCC(=O)Nc3ccc(C(C)=O)cc3)c2c1`: the activity (protection/inhibition) was found to be 74.1%.
